Results reported in PubChem BioAssay AID588819 (The Scripps Research Institute Molecular Screening Center, 2011).
Hit rate of the full screen: of about 360,000 compounds, about 320 (0.089%) were called active. The sample holds actives, similar compounds and a random draw of the others, so the mix is not that of the screen. Unmarked numbers belong to inactive results. Cut-off read from the data, not from the text of the source: active = activation above about 19% (passing the limit was not always enough); inactive = the rest.

Each molecule was assayed against Muscarinic acetylcholine receptor M1 (Homo sapiens) (UniProt P11229) (assay: human M1 muscarinic receptor positive allosteric modulators, primary screen, CHO-K1 cells, Fluo-8 calcium fluorescence, 1536-well (AID 588819)). Details: CHO-K1 hM1, Fluo-8 calcium fluorescence, ACh EC20; at 3 µM; hits give high values; 0% = ACh EC20, 100% = maximal ACh.
Chain of Muscarinic acetylcholine receptor M1 (Homo sapiens) (P11229 whole entry, looked up): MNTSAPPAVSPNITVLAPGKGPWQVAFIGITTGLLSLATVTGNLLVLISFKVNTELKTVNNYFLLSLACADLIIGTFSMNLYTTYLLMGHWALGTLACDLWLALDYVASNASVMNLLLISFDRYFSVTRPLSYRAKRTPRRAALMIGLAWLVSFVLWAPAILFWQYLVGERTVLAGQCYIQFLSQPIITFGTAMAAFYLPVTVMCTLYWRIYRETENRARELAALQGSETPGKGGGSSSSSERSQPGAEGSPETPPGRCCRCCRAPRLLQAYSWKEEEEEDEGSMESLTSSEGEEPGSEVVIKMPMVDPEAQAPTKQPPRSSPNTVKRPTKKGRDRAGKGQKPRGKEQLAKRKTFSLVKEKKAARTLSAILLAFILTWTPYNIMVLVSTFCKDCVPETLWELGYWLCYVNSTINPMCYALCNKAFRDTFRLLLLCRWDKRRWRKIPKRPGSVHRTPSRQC

Compound	activation
CCOC(=O)C1CCN(C(=O)c2oc3ccc(S(=O)(=O)N4CCCCCC4)cc3c2C)CC1	1.16%
CN(C)c1ccnc2sc3c(=O)n(Cc4ccccc4)cnc3c12	23.4% (active)
Cc1ccccc1CSCCNC(=O)c1ccc(Cl)c(S(=O)(=O)N2CCOCC2)c1	-5.71%
Cc1ccnc2nc(C(=O)Nc3nnc(-c4ccccc4)o3)nn12	3.22%
CCCCNCc1ccc(SC)cc1	25.2% (active)
COC(=O)c1ccc2nc(-c3ccc(OC)c(OC)c3)c(Cc3ccccc3)n2c1	2.75%
CSc1ccccc1C(=O)Nc1cccc(C(C)=O)c1	-2.71%
CC(Sc1ncnc2c1cnn2-c1ccccc1)C(=O)Nc1ccc(N2CCOCC2)cc1 (stereo unspecified)	25.3% (active)
CC(=O)c1cccc(NC(=O)C2CCCN2S(=O)(=O)c2cccc3nsnc23)c1 (stereo unspecified)	-0.71%
CCCC(=O)N1CCC1(C)C(=O)NCc1ccc(SC)cc1 (stereo unspecified)	3.92%
O=C(NCc1ccccc1Cl)C1CCN(S(=O)(=O)N2CCOCC2)CC1	-0.4%
Cc1n[nH]c(C)c1S(=O)(=O)N1CCCC(C(=O)Nc2ccc(Br)cc2)C1 (stereo unspecified)	3.06%
CC1CCN(c2ccc([N+](=O)[O-])c(SCCO)c2)CC1	2.03%
O=C(CSc1ccccc1)Nc1nnc(/C=C/c2ccccc2)s1	32.8% (active)
COc1cccc(Cn2cnc3c([N+](=O)[O-])c(C)c(C)cc32)c1	-0.11%
CC(=O)C1=C(C)NC(=O)NC1c1cc(Br)ccc1OCC#N (stereo unspecified)	13.1%
Cc1ccc(-n2c(CNc3ccc(F)cc3)nnc2SCC(=O)N2CCOCC2)cc1	7.13%
Cc1ccc(NC(=O)CSc2nn3c(=O)c(C)nnc3s2)cc1Cl	10.6%
CCC1(CC)NC(=O)N(CC(=O)OCC(=O)NC(=O)c2ccccc2)C1=O	5.54%
Cc1c(Cl)cnc(NC(=O)COC(=O)C2CCCC2)c1Cl	4.9%
COc1cc(NC(=S)N2CCCC(C)C2)c(OC)cc1Cl (stereo unspecified)	4.79%
CCOc1ccc(S(=O)(=O)N2CCN(C(=O)c3oc4ccccc4c3C)CC2)cc1	24.4% (active)
COC(=O)C1=C(C)N(C(C)c2ccccc2)C(=O)/C1=C\c1ccco1 (stereo unspecified)	3.44%

Compound	activation
CCOc1ccc2ccccc2c1/C=N/NC(=O)c1c(C)cc(C)[nH]c1=O	7.97%
O=C(c1cncc(Br)c1)N1CCN(c2ccc([N+](=O)[O-])cc2)CC1	-20%
C=Cn1c(C(=O)O)ccc1-c1ccc(OC)cc1	-16.6%
CC(C)CCn1cnc2c1c(=O)n(CC(=O)NC(N)=O)c(=O)n2Cc1ccccc1	30.3% (active)
CCCn1c(=O)c2c(C(F)(F)F)cc(-c3cccs3)nc2n(CCC)c1=O	1.78%
O=C(NCc1ccc(Cl)cc1)c1cc(=O)nc2sc(-c3ccccc3)nn12	-4.02%
O=C(NCc1ccccc1)C1=C[C@@H](c2ccccc2)C[C@@H](OCCCCO)O1	19.5%
Cc1ccc(S(=O)(=O)N2CCOCC2)cc1NC(=O)CSc1nnc(N)s1	3.59%
COc1ccc(Cl)cc1NC(=O)COc1ccc2c(c1)OCO2	7.62%
CCOc1ccc(-n2c(N)c(C(=O)NCC3CCCO3)sc2=S)cc1 (stereo unspecified)	1.21%
O=C(CCNc1n[nH]c(=O)[nH]c1=O)N/N=C\c1ccc(Br)cc1	17.3%
CCc1ccc(NC(=O)CC2C(=O)NCCN2C(=S)Nc2ccccc2)cc1 (stereo unspecified)	7.43%
CC1CC(=O)Nc2ccccc2N1C(=O)COc1ccc2cc(Br)ccc2c1 (stereo unspecified)	12.5%
CC(=O)Nc1ccc(NC(=O)C(C)OC(=O)C2CC(=O)N(CCc3ccccc3)C2)cc1 (stereo unspecified)	4.72%
CSc1ccc(CNCCN2CCOCC2)cc1	-5.22%
COc1ccc(CCNC(=O)C2CCCN(Cc3nc(-c4cccc(Cl)c4)oc3C)C2)cc1OC (stereo unspecified)	4.43%
Cc1nc(-c2ccc(F)cc2)c(CC(=O)Nc2cc(S(=O)(=O)N3CCCCC3)ccc2C)s1	14.8%
CCCC(=O)Nc1nnc(-c2ccccc2)o1	28.9% (active)
Oc1cccc(C2c3[nH]c4ccccc4c3CCN2Cc2cnn(-c3ccccc3)c2)c1 (stereo unspecified)	-6.09%
Cc1cccc2c1N(CCOc1ccccc1)C(=O)C2=O	8.27%
CCOC(=O)N1CCN(C(=O)C2CC(c3ccc(F)cc3)=NO2)CC1 (stereo unspecified)	-1.27%
CC(=O)N/C(=C/c1ccc(OC(F)F)cc1)C(=O)O	6.97%
O=S(=O)(Nc1ccccc1)c1ccc(NS(=O)(=O)c2cccs2)cc1	11.7%

Compound	activation
O=C(NCC(O)c1nc2ccccc2[nH]1)c1ccc(Br)cc1 (stereo unspecified)	-1%
COc1ccccc1N(CCOc1ccccc1)S(=O)(=O)c1ccccc1	0.89%
O=C(NCc1cccnc1)C12CC3CC(CC(C3)C1)C2	22.9%
CC(C)Cn1cnc2c1c(=O)n(CC(=O)NN)c(=O)n2Cc1ccccc1	4.53%
O=C(Cn1cnc2ccccc2c1=O)NCC1COc2ccccc2O1 (stereo unspecified)	3.11%
CCOc1ccc(-c2cc(C(=O)N/N=C/c3ccc(O)cc3)c3ccccc3n2)cc1	9.09%
O=C(Nc1ccc(F)cc1F)N1CCCN(CCOc2ccccc2)CC1	5.19%
Cc1ccc(-c2noc(C3CCCN(C(=O)c4cccc(Cl)c4)C3)n2)o1 (stereo unspecified)	28.6% (active)
COc1cc2c(cc1OC)C(C(=O)NCc1ccco1)C1c3ccccc3CCN1C2=O (stereo unspecified)	3.09%
O=C(/C=C/c1ccccc1)Nc1nnc(SCC(=O)c2ccc3ccccc3c2)s1	1.55%
Cn1c(SCC(=O)N2CCCCC2)nc2c(c1=O)SCC2	-5.48%
COc1ccc(C)cc1NC(=O)CN(C)S(=O)(=O)c1ccc2c(c1)n(C)c(=O)c(=O)n2C	11.7%
CC(C)(C)NC(=O)Cn1c(SCC(=O)Nc2nccs2)nc2ccccc21	2.24%
O=C1Nc2ccc(Br)cc2/C1=N/N=C/C1=C(N2CCOCC2)C(=C\c2ccccc2)/CC1	19.2% (active)
CC(Sc1nnc2c(n1)C1CCC2(C)C1(C)C)C(=O)Nc1ccccc1 (stereo unspecified)	11.8%
Cc1ccc(S(=O)(=O)N(CCc2ccccc2)c2ccc3c(c2)C2CC3CCN2C(=O)OCc2ccccc2)cc1 (stereo unspecified)	10.4%
CC(Oc1ccccc1F)C(=O)NN (stereo unspecified)	1.45%
COCCn1c(SCC(=O)Nc2ccccc2F)nc2c(c1=O)SCC2	7.02%
COCCn1cnc2c1c(=O)n(CC(=O)NN)c(=O)n2Cc1ccccc1	13.3%
CC(=NNC(=O)c1ccncc1)c1ccc(Cl)c(Cl)c1	-2.62%
CCN(C(=O)COC(=O)/C=C/c1nc2ccccc2s1)C1CCS(=O)(=O)C1 (stereo unspecified)	-0.52%
O=C(CCc1ccccc1)Nc1ccnn1C1CCN(Cc2ccc(OCCO)cc2)CC1	-2.48%
CC(C)(C)NC(=O)CN(C(=O)c1ccc(Cl)nc1)c1cccc2ccccc12	2.85%

Compound	activation
O=C(c1ccco1)N1CCN(C(=O)C2CC(c3ccc(Cl)c(Cl)c3)=NO2)CC1 (stereo unspecified)	1.62%
CCn1c(O)c(N=NC2=NC(=O)CS2)c2cc(C)ccc21	-1.89%
O=C(NCc1csc(-c2cccs2)n1)C1CC1	9.22%
COc1ccc(C(=O)Nc2ccccc2C(=O)NCc2ccco2)cc1	30.1% (active)
O=C(Cn1nc(C(=O)O)c2ccccc2c1=O)Nc1ccc(F)cc1	1.79%
CCCc1cc(=O)n2[nH]c(C)c(-c3ccc(Cl)cc3)c2n1	12.2%
CN1CCC(=NNC(=O)c2ccc(N(Cc3ccc(Cl)cc3)S(C)(=O)=O)cc2)CC1	4.92%
CCOC(=O)N1CCN(c2c(NCCCN3CCCC(C)C3)c(=O)c2=O)CC1 (stereo unspecified)	5.95%
CCCCNCCS(=O)(=O)NCc1ccccc1	4.18%
O=C(NNS(=O)(=O)c1c(F)cc(F)c(Cl)c1F)C12CC3CC(CC(C3)C1)C2	-10.7%
Cc1ccc(NC(=O)Cn2cccc2C2=NC(c3ccccc3)CO2)c(C)c1 (stereo unspecified)	6.3%
CCc1cccc(C)c1NS(=O)(=O)c1c(C)nc2sccn2c1=O	4.98%
CSc1ccc(S(=O)(=O)NCC(=O)OCC(=O)NC2(C#N)CCCCC2)cc1[N+](=O)[O-]	3.7%
COc1ccc(S(=O)(=O)N2CCN(C(=S)NCC3CCCO3)CC2)cc1OC (stereo unspecified)	2.58%
O=C(c1ccc(F)cc1)N1CCCC(c2nc(-c3cccs3)no2)C1 (stereo unspecified)	6.3%
O=c1[nH]c2ccc(S(=O)(=O)N3CCCC3)cc2[nH]1	2.57%
O=C(O)CN1C(=O)CC(Cc2ccccc2)C1=O (stereo unspecified)	11.7%
Cc1ccc(CSCC(=O)N(C)CC(=O)Nc2cccc(F)c2)cc1	11.3%
Cc1ccc(N(Cc2ccc(C(=O)Nc3ccccc3C(=O)NCc3ccco3)cc2)S(C)(=O)=O)cc1C	-6.42%
Cc1ccc2oc(=O)c3cnn(CC(=O)N4CCN(c5ccccn5)CC4)c3c2c1	-8.22%
COc1ccc([N+](=O)[O-])cc1N(CC(O)Cn1nnc2ccccc21)S(=O)(=O)c1ccc(C)cc1 (stereo unspecified)	21.8%
CCCCN(CC(=O)NC(C)(C)C)C(=O)C(=O)Nc1ccc2c(c1)OCCO2	7.88%
